Source: PubChem
An excerpt weighted towards active compounds, which were near 1.1% of everything screened.
NR2F2 inh = NR2F2 transcriptional activity inhibitors, primary screen, cell-based, luciferase reporter, HEK293T, luminescence. inhibition, % at 8.6 µM. hit rate 0.7% among 370,000. HEK293T NGFI-A luciferase reporter. AID 686940, 2013. COUP transcription factor 2 (Homo sapiens), P24468;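 active means inhibition above a per-plate cutoff, mean inhibition of test wells between control levels plus 3 SD, cut at about 38% in these data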;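 further: cells cotransfected with COUP-TFII expression vector driving the NGFI-A reporter; 0% = median of COUP-TF2 test wells and 100% = reporter-only cells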
Target sequence (P24468 whole entry, looked up): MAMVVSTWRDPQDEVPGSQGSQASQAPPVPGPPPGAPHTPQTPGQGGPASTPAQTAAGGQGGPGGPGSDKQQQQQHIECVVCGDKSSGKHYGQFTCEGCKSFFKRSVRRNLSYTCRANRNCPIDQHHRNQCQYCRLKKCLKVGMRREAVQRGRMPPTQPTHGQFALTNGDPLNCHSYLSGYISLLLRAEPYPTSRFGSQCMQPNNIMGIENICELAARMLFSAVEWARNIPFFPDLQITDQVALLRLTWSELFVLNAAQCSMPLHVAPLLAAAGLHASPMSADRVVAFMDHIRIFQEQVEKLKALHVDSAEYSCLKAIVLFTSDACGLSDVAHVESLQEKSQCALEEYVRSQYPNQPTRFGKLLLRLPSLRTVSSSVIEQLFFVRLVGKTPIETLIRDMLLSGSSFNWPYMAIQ
SRC3 inh = SRC3 coactivator transcriptional activity inhibitors, primary screen, cell-based, luminescence. HEK293 GAL4-SRC3 luciferase reporter. inhibition, % at 3.6 µM. hit rate 0.17% among 360,000;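 active means inhibition above a per-campaign cutoff, the mean of all compounds plus 3 SD, cut at about 60% in these data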;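 further: 0% = DMSO-treated cells and 100% = gossypol-treated cells at 36 µM; higher means less SRC3-driven luciferase light from the GAL4 reporter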
NCOA2 inhibitor = inhibition of GAL4-SRC2 driven luciferase reporter, primary screen, SRC2 inhibitor project, cell-based, luminescence. inhibition, % at 9 µM. hit rate 0.17% among 370,000. Nuclear receptor coactivator 2 (Homo sapiens), Q15596. HEK293 GAL4-SRC2 luciferase reporter;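 active means inhibition above the mean inhibition of all tested compounds plus 3 SD, set per campaign, cut at about 52% in these data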;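 further: 0% = DMSO treated cells and 100% = cells given Gossypol at 36 µM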
NCOA1 inh = SRC1 coactivator transcriptional activity inhibitors, primary screen, cell-based, luminescence; Nuclear receptor coactivator 1 (Homo sapiens), Q15788; inhibition, % at 3.6 µM; hit rate 0.12% among 360,000; HEK293 GAL4-SRC1 luciferase reporter; AID 588354, 2011;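 active means inhibition above the campaign mean plus 3 SD, with each screening campaign given its own cutoff, cut at about 60% in these data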;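 further: 0% = DMSO treated cells and 100% = gossypol at 36 µM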
NR5A2 inv ag = LRH-1 (NR5A2) inverse agonists, primary screen, cell-based, luminescence, HEK293T, StAR-luciferase reporter; LRH-1 transfected, 24 h; inhibition, % at 3.6 µM; hit rate 0.13% among 360,000; Nuclear receptor subfamily 5 group A member 2 (Homo sapiens), O00482;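 active means inhibition above the mean inhibition of all tested compounds plus 3 SD, cut at about 73% in these data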;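 further: 0% = DMSO wells and 100% = reporter-only cells lacking LRH-1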
GalR3 antag = GalR3 antagonists in HEK293 cells, primary screen, cell-based, fluorescence readout | Galanin receptor type 3 (Homo sapiens), O60755 | HEK293 GalR3-CNG cAMP membrane potential fluorescence; galR3 body fused to GalR1 C-terminus | AID 651719, 2012 | inhibition, % at 3 µM | hit rate 0.44% among 360,000;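 active means inhibition above the screen-wide average plus 3 SD, cut at about 13% in these data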;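 further: forskolin and galanin both at EC90 stimulate the cells; cAMP rise reported by CNG channel membrane potential dye signal; 0% = forskolin plus galanin with DMSO and 100% = forskolin alone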
Gal4-VP16 ctr = Gal4-VP16 luciferase reporter inhibitors, counter-screen for COUP-TFII antagonist project, cell-based, luminescence, HEK293 | hit rate 25% among 2,500 | shares compounds with NR2F2 inh | AID 687007, 2013 | inhibition, % at 8.5 µM; in the data active means inhibition above about 13%
COUP-TFII conf = NR2F2 transcriptional activity inhibitors, confirmation, cell-based, luciferase reporter, HEK293, triplicate; shares compounds with NR2F2 inh; HEK293 NGFI-A luciferase reporter, luminescence; inhibition, % at 8.5 µM; hit rate 45% among 2,500;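 active means mean inhibition over three repeats above a set limit taken from the earlier primary screen, cut at about 38% in these data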;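 further: 100% = cells given the luciferase reporter alone without the COUP-TF2 vector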
* marks the source's active call; other numbers are inactive results.

`Cc1ccc(-c2[nH]c3ccccc3c2SCCNC(=O)c2ccc(S(=O)(=O)N3CCOCC3)cc2)cc1` gave NR2F2 inh 47*, SRC3 inh 13, NCOA2 inhibitor -6, NCOA1 inh -24, NR5A2 inv ag 28, Gal4-VP16 ctr -8 and COUP-TFII conf -8.
For O=C(N[C@@H]1CCCc2c1cnn2-c1ccc(F)cc1F)c1ccccn1 the results were NR2F2 inh 38*, Gal4-VP16 ctr -7 and COUP-TFII conf 7.
For O=C(NCc1cccnc1)/C(=C\c1ccc(-c2cccc(Cl)c2)o1)S(=O)(=O)c1ccccc1 the results were NR2F2 inh 42*, SRC3 inh 82*, NCOA2 inhibitor 63*, NCOA1 inh 6, NR5A2 inv ag 68, GalR3 antag -6, Gal4-VP16 ctr 21* and COUP-TFII conf 37.
Screening CCN(CC)S(=O)(=O)c1cc(NC(=O)CCCOc2ccc(C(C)=O)cc2)ccc1C returned NR2F2 inh 42*, SRC3 inh 20, NCOA2 inhibitor 9, NCOA1 inh -1, NR5A2 inv ag 42, GalR3 antag 0, Gal4-VP16 ctr -3 and COUP-TFII conf 18.
Screening COC(=O)c1c(-c2ccccc2OC)sc2ccc(OC)cc12 returned NR2F2 inh -1, SRC3 inh 5, NCOA2 inhibitor 0, NCOA1 inh 8, NR5A2 inv ag 0 and GalR3 antag -4.
CCn1cc(C2C(C(=O)Nc3ccc(Br)cn3)=C(C)NC3=C2C(=O)CCC3)c(C)n1 (stereo not drawn) was read as NR2F2 inh -2, SRC3 inh 11, NCOA2 inhibitor 17, NCOA1 inh 13, NR5A2 inv ag 0 and GalR3 antag -2.
Screening Cc1cc(-c2ccc(C)c(S(=O)(=O)NCCCN3CCN(c4ccccc4)CC3)c2)on1 returned NR2F2 inh 62*, SRC3 inh 12, NCOA2 inhibitor 29, NCOA1 inh -11, NR5A2 inv ag 1, GalR3 antag 4, Gal4-VP16 ctr 1 and COUP-TFII conf 19.
C=CCC1(CC=C)CCCN1C(=O)c1cc(COc2ccc(F)c(F)c2)on1 was read as NR2F2 inh 4, SRC3 inh 20, NCOA2 inhibitor 8, NCOA1 inh 2, NR5A2 inv ag 14 and GalR3 antag -11.
`C(=NN1CCCCCC1)c1ccc2ccccc2n1` gave NR2F2 inh 95*, SRC3 inh 90*, NCOA2 inhibitor 84*, NCOA1 inh 88*, NR5A2 inv ag 91*, GalR3 antag -5, Gal4-VP16 ctr 89* and COUP-TFII conf 104*.
Screening Cn1c(SCC(=O)N2CCN(c3ccccc3)CC2)nnc1-c1c[nH]c2ccccc12 returned NR2F2 inh 32, SRC3 inh 10, NCOA2 inhibitor 9, NCOA1 inh 15 and NR5A2 inv ag 16.
`CN(CC(=O)Nc1ccccc1Cl)C(=O)c1cccc(S(=O)(=O)N2CCN(c3ccc(F)cc3)CC2)c1` gave NR2F2 inh 30, SRC3 inh 11, NCOA2 inhibitor 19, NCOA1 inh 4, NR5A2 inv ag 28 and GalR3 antag -7.
For C=CCOc1ccc(C[C@H](N)C(=O)NC[C@H]2O[C@@H](n3cnc4c(N)ncnc43)[C@H](O)[C@@H]2O)cc1 the results were SRC3 inh -18, NCOA1 inh -12 and NR5A2 inv ag -9.
`CCCc1cc2c(cc1NC(=O)c1ccc(C(C)(C)C)cc1)OCO2` gave NR2F2 inh -12, SRC3 inh -15, NCOA2 inhibitor -11, NCOA1 inh -9, NR5A2 inv ag -4 and GalR3 antag -3.
`COC(=O)c1ccc(N2C(c3ccsc3)=Cc3cc4c(cc3C2CC(=O)c2ccco2)OCO4)cc1` (stereo not drawn) gave NR2F2 inh 43*, NCOA2 inhibitor 23, NR5A2 inv ag 28, GalR3 antag -3, Gal4-VP16 ctr -1 and COUP-TFII conf 8.
Screening COc1cc(C(=O)N(C)CCOc2ccccc2)ccc1OCC(=O)Nc1cccc(C(F)(F)F)c1 returned NR2F2 inh 57*, SRC3 inh 14, NCOA2 inhibitor 28, NCOA1 inh 6, NR5A2 inv ag -14, GalR3 antag -4, Gal4-VP16 ctr 8 and COUP-TFII conf 22.
For CCOc1ccc(Oc2ccccc2NS(=O)(=O)c2ccc(CCC(=O)O)cc2)cc1 the results were NR2F2 inh 4, SRC3 inh 11, NCOA2 inhibitor 28, NCOA1 inh -14, NR5A2 inv ag 11 and GalR3 antag -7.
`Cc1cccc(C)c1NC(=O)C(c1ccnc2ccccc12)n1c(=O)c(-c2ccccc2)nc2ccccc21` (stereo not drawn) gave NR2F2 inh 16, NCOA2 inhibitor 11, NR5A2 inv ag -4 and GalR3 antag -9.
`CC(=O)N[C@@H](C)CCc1ccc(Oc2ccc(OC(C)C)nc2)cc1` gave NR2F2 inh 39*, Gal4-VP16 ctr -32 and COUP-TFII conf 1.
`Cc1ccc2nc(NC(=O)CSCC(=O)OCC(=O)c3ccc(Br)cc3)sc2c1` gave NR2F2 inh 40*, SRC3 inh 36, NCOA2 inhibitor 44, NCOA1 inh 2, NR5A2 inv ag -1, GalR3 antag -2, Gal4-VP16 ctr 67* and COUP-TFII conf 49*.
CN(Cc1ccc(OC(F)F)cc1)C(=O)c1cccc(S(=O)(=O)N2CCN(c3ccccc3)CC2)c1 was read as NR2F2 inh 67*, SRC3 inh 23, NCOA2 inhibitor 24, NCOA1 inh 9, NR5A2 inv ag 28, GalR3 antag -6, Gal4-VP16 ctr 13* and COUP-TFII conf 55*.
